Hits are enriched below; roughly 4.8% of the tested compounds scored in any of these assays.
ssDAF12 agonist – activates DAF-12 receptor from parasite S. stercoralis | HEK293 ssDAF-12/GRIP1 lit1-tk-luc reporter, luminescence; % of 3 µM dafachronic acid response | activation, % at 6.8 µM | 1% of 370,000 active | AID 652126;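 active means activation above the mean over all tested compounds plus 3 SD, cut at about 0.9% in these data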;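 further: 0% = DMSO-only wells and 100% = 3 µM delta7-dafachronic acid wells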
hcDAF-12 act – H. contortus DAF-12 activation, primary screen | activation, % at 6.8 µM | 1.4% of 370,000 active | HEK293 hcDAF-12 lit1-tk-luc reporter, luminescence; 0% DMSO, 100% Δ7-dafachronic acid;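 active means activation above the mean of all tested compounds plus 3 SD, cut at about 5.5% in these data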;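 further: 100% = response to 3 µM Δ7-dafachronic acid high control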
NR1D1 modulator – Rev-erb alpha (human) modulation. P20393. Rev-erbα–FITC-DNA binding, fluorescence polarization, 90 min. activity, % at 10 µM. 0.79% of 370,000 active. AID 1259318;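 active means activity above about 14%, limit read from the data; passing the limit was not always enough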;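 further: 0% = DMSO wells with 35 nM protein and 100% = DMSO wells with 750 nM protein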
Target sequence (P20393 whole entry, looked up): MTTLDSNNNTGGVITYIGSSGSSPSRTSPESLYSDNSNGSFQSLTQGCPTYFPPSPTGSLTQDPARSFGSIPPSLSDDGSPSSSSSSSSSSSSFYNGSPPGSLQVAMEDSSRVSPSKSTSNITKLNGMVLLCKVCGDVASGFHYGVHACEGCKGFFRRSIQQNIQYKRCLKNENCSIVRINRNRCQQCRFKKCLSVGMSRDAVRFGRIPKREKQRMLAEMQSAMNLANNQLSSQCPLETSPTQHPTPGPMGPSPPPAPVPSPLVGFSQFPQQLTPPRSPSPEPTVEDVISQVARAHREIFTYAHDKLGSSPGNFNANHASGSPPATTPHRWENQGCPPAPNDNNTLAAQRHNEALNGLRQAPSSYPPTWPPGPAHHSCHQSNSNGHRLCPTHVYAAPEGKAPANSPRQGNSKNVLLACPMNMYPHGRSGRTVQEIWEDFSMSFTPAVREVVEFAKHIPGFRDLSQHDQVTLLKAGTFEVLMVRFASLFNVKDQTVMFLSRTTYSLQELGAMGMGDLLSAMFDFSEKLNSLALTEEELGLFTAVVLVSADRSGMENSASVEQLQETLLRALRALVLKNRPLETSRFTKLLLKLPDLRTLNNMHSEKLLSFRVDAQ
DAX1 inh-1 – inhibits human nuclear receptor DAX1; P51843; HEK293 Gal4-DAX1 luciferase reporter, luminescence; inhibition, % at 6.75 µM; 0.99% of 340,000 active; AID 504766;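 active means inhibition above the mean over all tested compounds plus 3 SD, cut at about 4.2% in these data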;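 further: 0% = DAX1-transfected cells with DMSO and 100% = empty-vector control cells with DMSO; inhibition shows as a rise in luminescence from relieved DAX1 repression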
DAX1 inh-2 – inhibitors of DAX1 repression of SF-1 activated StAR promoter. inhibition, % at 6.8 µM. 1.1% of 370,000 active. HEK293T StAR-luciferase reporter, SF-1/DAX-1 repression relief. AID 652010;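 active means inhibition above the mean over all tested compounds plus 3 SD, cut at about 3.6% in these data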;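 further: 0% = DAX-1 cells with DMSO and 100% = cells lacking DAX-1 with DMSO; higher inhibition means more luminescence from relief of DAX-1 repression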
hgDAF-12 ag – hgDAF-12 agonism, primary luciferase screen | HEK293 GAL4-hgDAF12 UAS-luciferase reporter, agonist luminescence; normalized to butyrate control | activation, % at 6.8 µM | 1.8% of 370,000 active | AID 687014;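 active means activation above a cutoff set at the mean of all screened compounds plus 3 SD, cut at about 10% in these data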;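 further: 0% = DMSO wells and 100% = sodium butyrate wells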
An asterisk follows results filed as active; . = not tested or not shown; ! = not active in a repeat.

SMILES	ssDAF12 agonist	hcDAF-12 act	NR1D1 modulator	DAX1 inh-1	DAX1 inh-2	hgDAF-12 ag
O=C(N/N=C/c1ccc([N+](=O)[O-])cc1)c1[nH]ncc1Br	0.1	0.2	0.9	4.7*	1.9	8.8
CC(=O)c1ccc(OCCCC(=O)Nc2ccc3c(c2)OCCO3)cc1	-1.3	-1.3	-2.0	0.1	-2.5	0.7
COc1ccccc1C(=O)CSc1ccccn1	-0.3	0.4	-3.6	3.3	1.4	7.3
COc1ccc(-c2csc(Nc3ccc(C)cn3)n2)cc1OC	-1.4	-2.4	3.9	0.8	0.3	2.6
CCN(CC)C(=N)/C(C#N)=N/Nc1ccc(C)cc1	-0.1	5.1	-5.0	7.1*	2.2	8.7
Cc1cccc(S(=O)(=O)Nc2nc3ccccc3nc2Nc2cccc(C(=O)O)c2)c1	-0.9	1.9	-3.7	1.1	1.3	1.4
COc1cccc(/C=C(\C#N)c2nc3ccc(C)cc3[nH]2)c1OCC(=O)O	-0.8	6.1*	-9.6	0.8	0.4	4.6
Cc1cc(Br)cn2c(Cc3ccsc3)c(-c3ccccc3)nc12	-0.4	-0.4	9.8	.	0.7	1.1
CCOC(=O)c1sc(NC(=O)CN2C(=O)NC3(CC(C)CC(C)(C)C3)C2=O)c(C(=O)OCC)c1C (stereo unspecified)	-0.1	1.6	2.0	-0.1	-0.4	0.2
O=C(CCc1nnc(CCCc2ccccc2)o1)N1CCCCCC1	-0.8	2.4	-0.9	5.0*	1.4	5.8
Cc1ccc(C(=O)Nc2ccc3nc(C)sc3c2)s1	-0.4	2.5	2.4	1.5	2.7	9.8
C[C@@H]1[C@@H](O)C[C@@]2(CC(=O)c3ccccc3O2)O[C@H]1c1ccccc1	-1.2	-0.5	-1.4	.	-0.4	5.6
CC(C)CCOCC(=O)Nc1cccc(C(=O)O)c1	-0.5	3.5	-0.6	-1.7	3.3	12.0*
CCCCCCCCN1C(=O)[C@@H](CC(=O)N2CCSCC2)C[C@@]2(C(=O)OC)C1=C[C@H](C(C)C)O[C@@H]2C1CC1	-0.9	-0.2	-1.7	.	0.4	-1.3
Cc1cc(C(=O)NNC(=O)c2sccc2C)c(C)o1	-0.1	0.9	6.8	0.6	4.3*	2.9
COC(=O)C1=C(C)N(C)C(=NCC2CC2)NC1c1ccccc1 (stereo unspecified)	-0.8	0.9	-0.7	.	-2.2	1.0
CCN(CC)C(=O)Oc1ccc2c(=O)c(-c3ccccc3)coc2c1	0.4	1.3	-1.4	1.5	4.1*	11.5*
CCCCOC(=O)Nc1nnc(C(C)C)s1	-0.8	2.7	-3.5	5.7*	2.4	11.1*
Cc1ccc(N/C(=C\C(=O)c2ccccc2)C(=O)O)cc1	1.1*	3.0	-9.6	1.4	4.3*	10.5*
CCCCN1CC(COc2ccc(OC)cc2)OCCS1(=O)=O (stereo unspecified)	-0.5	1.3	-1.2	.	-0.2	0.2
Cc1cccc(C)c1NC(=O)CN(c1c(C)cccc1C)S(C)(=O)=O	-0.3	1.7	-1.1	5.0*	0.3	1.7
O=C(N/N=C/C1CC2CCC1C2)C1CC1 (stereo unspecified)	-1.2	2.4	-4.2	0.3	3.7*	1.3
CCCC(=O)N1CCC1(C)C(=O)Nc1ccc2nccnc2c1 (stereo unspecified)	-1.3	-0.9	-7.2	.	-0.8	10.7*
O=C1NC(=O)C2(CCCc3ccc(N(CCO)CCO)cc32)N1 (stereo unspecified)	-0.6	0.1	1.2	.	0.0	-1.4
COC(=O)C1CN(CCc2ccccc2)CCS(=O)(=O)N1Cc1ccc(C(F)(F)F)cc1 (stereo unspecified)	-1.9	0.7	4.1	.	-1.6	0.4
SMILES	ssDAF12 agonist	hcDAF-12 act	NR1D1 modulator	DAX1 inh-1	DAX1 inh-2	hgDAF-12 ag
Cc1ccc(N/N=C(\C#N)C(=N)N2CCOCC2)cc1	0.6	3.0	7.5	5.2*	1.2	13.0*
COc1ccc2c3c([nH]c2c1)[C@]1(NCC3)C(=O)N(C)c2ccc(Cl)cc21	0.6	1.6	1.7	.	-1.2	1.8
CCOC(=O)[C@@]12CCC3=C1N(CCC3)C(=O)[C@H](CC(=O)NCCCCc1ccccc1)C2	-0.7	-2.1	2.3	.	-1.0	1.9
OCCC(N1CCOCC1)C(O)(c1ccccc1)c1ccccc1 (stereo unspecified)	-1.5	0.0	-6.5	.	0.3	-0.2
C[C@@H](NC(=O)c1ccc(C#Cc2cccc(F)c2)cn1)C(C)(C)O	-1.2	-2.5	1.9	.	-1.3	0.9
O=C(CSc1ccccc1)N1CCN(c2ccccc2)CC1	-1.2	0.6	-0.9	-0.2	-0.1	5.0
COc1ccc(NC(=O)Cn2c(CCC(=O)O)ccc2-c2ccccc2)cc1	-0.4	-1.5	0.7	0.1	0.1	1.2
Cc1c(Cc2ccccc2)c(=O)oc2c(C)c(OCc3nn[nH]n3)ccc12	-1.1	-1.3	1.9	5.3*	0.2	-2.3
COc1ccc(OC)c(C(=O)Nc2ccc3[nH]ccc3c2)c1	0.5	4.1	-0.5	0.6	2.2	11.6*
COC(=O)[C@]12C[C@H](CC(=O)NCc3ccc(OC)c(OC)c3)C(=O)N(CCC3=CCCCC3)C1=C[C@H](C1CCCC1)O[C@@H]2C	-1.5	-0.5	-0.4	.	-1.3	-4.2
Cn1cccc1C(=O)Nc1nc(-c2ccccn2)cs1	-0.1	1.2	-9.1	-0.7	-0.5	6.3
O=C(CSc1nnc(-c2ccncc2)n1Cc1ccco1)Nc1ccccc1F	-1.7	-1.9	-9.7	6.2*	-0.6	-2.0
COc1ccc(OC)c(C(C)NC(=O)c2ccc(Br)cc2)c1 (stereo unspecified)	-1.6	-0.2	1.8	8.4*	-0.4	0.5
Cc1ccc(C(=O)Nc2ccc3nc(C)sc3c2)o1	-0.6	3.4	0.4	1.8	4.0*	11.2*
COc1ccc(Cl)cc1NC(=O)COC(=O)C1COc2ccccc2O1 (stereo unspecified)	1.0*	5.5	2.3	0.3	0.1	1.2
O=c1cc(O)c(Cl)c[nH]1	.	.	-2.5	.	.	.
COc1ccc(Br)cc1S(=O)(=O)NCCN1CCOCC1	-1.3	-1.4	8.5	4.5*	1.1	3.5
COc1cc(C)ccc1OCc1cc(C(=O)N(C)CCCN2CCOCC2)no1	1.8*	5.0	-3.2	1.8	0.6	10.5*
CCCNC(=O)Cn1cc(S(=O)(=O)N2CCCC2)c(S(=O)(=O)N2CCCC2)c1	-1.1	1.5	3.5	0.8	3.9*	1.9
CCOc1ccc2ccccc2c1CNc1nnnn1CC	-0.6	0.0	6.5	4.9*	-0.2	1.5
Cc1cc(/C=C2/NC(=O)N(Cc3ccccc3F)C2=O)c(C)n1-c1ccccn1	1.3*	4.3	3.4	-0.6	0.0	4.6
CCCCCCCCN1C(=O)[C@@H](CC(=O)NCc2cccc(C(F)(F)F)c2)C[C@@]2(C(=O)OC)C1=C[C@H](C(C)C)O[C@@H]2C1CC1	-0.9	-2.3	1.2	.	0.2	0.1

Screens: PubChem, several laboratories
